This is part of a sample that, as a whole, favours compounds with a hit. Of some 83,000 tested, about 20% had one in any assay.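 48-hour exposure, single concentration, 96-well plates; percent growth endpoint where 0 means no net growth. Active: below 10.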 Active and inactive are the calls of the source.
How the values were obtained:
Experiment in all cases: NCI-60 one-dose screen, 48 h (100 = growth as untreated, 0 = no growth, -100 = all killed)
[1] = test system: EKVX NSCLC; settings: 10 µM
[2] = test system: SN12C renal; settings: 10 µM
[3] = test system: UO-31 renal; settings: 10 µM
[4] = test system: TK-10 renal; settings: 10 µM unless noted
[5] = test system: ACHN renal; settings: 10 µM
[6] = test system: CAKI-1 renal; settings: 10 µM
[7] = test system: A498 renal; settings: 10 µM
[8] = test system: CCRF-CEM leukemia; settings: 10 µM
[9] = test system: MOLT-4 leukemia; settings: 10 µM

Measured: growth

COC(=O)Nc1nc2ccc(C(=O)c3cccs3)cc2[nH]1
inactive: [1] 37.8% | [2] 29.6% | [3] 48.8% | [4] 61.6% | [5] 40.5% | [6] 19.8%
active: [7] -1.63% | [8] 6.93% | [9] -13.6%

CCCCC(O)c1ccccc1 (stereo not given)
inactive: [1] 110% | [2] 109% | [3] 94.2% | [4] 106% | [5] 110% | [6] 99.7% | [7] 95.8% | [8] 107% | [9] 101%

CCCCN(CCCC)CCCO
inactive: [1] 110% | [2] 107% | [3] 104% | [4] 85% | [5] 105% | [6] 106% | [7] 114% | [9] 113%

COC(=O)/C=C1\Sc2cc(F)ccc2NC1=O
inactive: [1] 88.2% | [2] 116% | [3] 101% | [4] 139% | [5] 111% | [6] 60.9% | [7] 126% | [8] 87.9% | [9] 92.3%

CN(C)C(C)(C)CC(C)(C)C
inactive: [1] 95.8% | [2] 98.3% | [3] 76.7% | [4] 143% | [5] 100% | [6] 101% | [7] 110% | [8] 89.8% | [9] 95.1%

O=C(O)CCCc1ccccc1
inactive: [1] 116% | [2] 101% | [3] 94.9% | [4] 98.9% | [5] 108% | [6] 108% | [7] 121% | [8] 102% | [9] 98.4%

NC(C(=O)O)C(O)c1ccco1 (stereo not given)
inactive: [1] 109% | [2] 111% | [3] 96.6% | [4] 101% | [5] 113% | [6] 97.4% | [7] 94.5% | [8] 94% | [9] 112%

CC(=O)Oc1ccc(Br)cc1C(=O)O
inactive: [1] 104% | [2] 102% | [3] 81.8% | [4] 102% | [5] 99.3% | [6] 95.8% | [7] 131% | [8] 88.7% | [9] 101%

CC1=CC(C)(C)NC(=S)N1c1ccc(S(=O)(=O)O)c2cccc(S(=O)(=O)O)c12
inactive: [1] 115% | [2] 103% | [3] 72.6% | [4] 106% | [5] 99.5% | [6] 115% | [7] 97.6% | [8] 94.1% | [9] 114%

O=[N+]([O-])c1ccc(Sc2ccncn2)c([N+](=O)[O-])c1
inactive: [1] 105% | [2] 51.3% | [3] 51.1% | [4] 34.3% | [5] 37.2% | [6] 39.7% | [7] 127% | [8] 41.2% | [9] 66.1%

O=S(=O)(O)CC(O)CN1CCN(CCO)CC1 (stereo not given)
inactive: [1] 119% | [2] 110% | [3] 91.6% | [4] 116% | [5] 111% | [6] 106% | [7] 106% | [8] 103% | [9] 90.3%

C=CCNc1nnc(C)s1
inactive: [1] 109% | [2] 95.6% | [3] 81.1% | [4] 123% | [5] 96.7% | [6] 119% | [7] 123% | [8] 105% | [9] 168%

CCOC(=O)Nc1cc2c(c(N)n1)N=C(c1ccccc1)CO2
inactive: [1] 33.4% | [2] 29.3% | [3] 21.3% | [4] 53.3% | [5] 49.9% | [6] 24.2% | [8] 13.5% | [9] 15.7%

CC(=O)Nc1cccc(NC(C)=O)n1
inactive: [1] 104% | [2] 99.7% | [3] 99.4% | [4] 111% | [5] 105% | [6] 126% | [7] 100% | [8] 90.3% | [9] 111%

NC(C(=O)O)c1ccc([N+](=O)[O-])cc1 (stereo not given)
inactive: [1] 98% | [2] 91.6% | [3] 78.2% | [4] 156% | [5] 98.1% | [6] 99.5% | [7] 107% | [8] 98.5% | [9] 105%

COc1cc2nc3cc([N+](=O)[O-])ccc3c(Cl)c2cc1OC
active: [7] 7.26%
inactive: [1] 83.3% | [2] 97.7% | [3] 84.1% | [4] 95.2% | [5] 91.9% | [6] 101% | [9] 107%

N=c1c(C(=O)OCc2ccccc2)ncc(CCl)n1O
inactive: [1] 101% | [2] 88.6% | [3] 83.5% | [4] 106% | [5] 94.6% | [6] 92.2% | [7] 103% | [8] 94% | [9] 97.8%

C=CCOC(=O)C(=O)OCC=C
inactive: [1] 132% | [2] 101% | [3] 108% | [4] 95.1% | [5] 100% | [6] 136% | [7] 119% | [8] 90.7% | [9] 104%

COc1cc(C(=O)N/N=C/c2cccc([N+](=O)[O-])c2)cc(OC)c1OC
inactive: [1] 83.8% | [2] 93.8% | [3] 73.7% | [4] 81.1% | [5] 79.9% | [6] 55.4% | [8] 62.1% | [9] 70.7%

CC(=O)c1ccc(C(C)(C)C)cc1
inactive: [1] 106% | [2] 97% | [3] 82.7% | [4] 105% | [5] 97.7% | [6] 92.7% | [7] 123% | [8] 88.4% | [9] 98.9%

COCCCC/C(=N\OCCN)c1ccc(C(F)(F)F)cc1
inactive: [1] 93.1% | [2] 94% | [3] 74.1% | [4] 98.9% | [5] 98.6% | [6] 83.5% | [7] 89.1% | [8] 101% | [9] 96.7%

OCc1cccc2ccccc12
inactive: [1] 119% | [2] 108% | [3] 95.5% | [4] 100% | [5] 98.6% | [6] 110% | [7] 109% | [9] 97.5%

CCOC(=O)C1=C(C)NC(=O)NC1c1cccs1 (stereo not given)
inactive: [1] 109% | [2] 103% | [3] 87.7% | [4] 108% | [5] 113% | [6] 103% | [7] 125% | [8] 95.8% | [9] 82.7%

Cc1cccc(C(=O)N(C(C)C)C(C)C)c1
inactive: [1] 95% | [2] 96.1% | [3] 94.4% | [4] 87% | [5] 101% | [6] 96.4% | [7] 71.9% | [8] 90.7% | [9] 108%

CCOC(=O)C(=O)C=P(c1ccccc1)(c1ccccc1)c1ccccc1
inactive: [1] 105% | [2] 103% | [3] 90.2% | [4] 99% | [5] 108% | [6] 101% | [7] 105% | [8] 99.9% | [9] 101%

O=C(CN1CCNCC1)N1CCOCC1
inactive: [1] 107% | [2] 104% | [3] 84.6% | [4] 110% | [5] 110% | [6] 101% | [7] 116% | [8] 100% | [9] 81.6%

Cc1ccncc1C(N)=O
inactive: [1] 106% | [2] 101% | [3] 97% | [4] 112% | [5] 95.3% | [6] 64.4% | [7] 82.7% | [8] 83.1% | [9] 95.2%

N#CCc1ccc([N+](=O)[O-])cc1
inactive: [1] 97.8% | [2] 101% | [3] 72.1% | [4] 107% | [5] 103% | [6] 93% | [7] 90.7% | [8] 100% | [9] 74.2%

C=CCCCCCCCCCOC(C)=O
inactive: [2] 98.8% | [3] 92.4% | [4] 91.5% | [5] 110% | [6] 104% | [7] 111% | [8] 101% | [9] 103%

O=C(CCl)N1CCN(C/C=C/c2ccccc2)CC1
inactive: [2] 64.6% | [3] 93.1% | [4] 85.6% | [5] 95.8% | [6] 99.3% | [7] 94% | [8] 21.7% | [9] 71.4%

O=[N+]([O-])c1ccc(S(=O)(=O)NN=C2CCCCC2)cc1
inactive: [1] 104% | [2] 103% | [3] 67.8% | [4] 128% | [5] 100% | [6] 92.5% | [9] 98.7%

O=C(O)c1ccccc1NCc1ccco1
inactive: [1] 103% | [2] 99.8% | [4] 64.7% | [5] 115% | [7] 99.9% | [8] 98.6% | [9] 104%

CCC(=O)Oc1ccc(OC)cc1
inactive: [2] 101% | [3] 80.9% | [4] 84.4% | [5] 101% | [6] 98.3% | [7] 101% | [8] 101% | [9] 92.5%

Source: PubChem BioAssay (NCI)
